# Assay outcomes as filed in PubChem BioAssay.
# Most compounds without a hit are left out; they make up all but 4.2% or so of the library.
# Wnt act – activators of Wnt/beta-catenin signaling; Wnt/beta-catenin reporter cell assay, activator, plate reader; activation, % at 9.35 µM; hit rate 1.2% among 300,000; in the data active = activation above about 30%, passing the limit was not always enough; inconclusive = no clear call, values can overlap the other calls;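 also: 0% = neutral control wells and 100% = positive control wells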
# esBAF inh – blocks esBAF chromatin remodeling in mouse ES cells. Bmi1-luciferase knock-in reporter, 24 h; 100% = twice the neutral-well signal. reporter increase, % at 12.5 µM. hit rate 2% among 350,000. AID 602393; in the data active = activation above about 40%; inconclusive = no clear call, values can overlap the other calls;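 also: 0% = median of the plate's neutral control wells and 100% = double that signal; a rise in the Bmi1 reporter signal indicates esBAF inhibition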
# DAX1 StAR inh – inhibitors of DAX1 repression of SF-1 activated StAR promoter | HEK293T StAR-luciferase reporter, SF-1/DAX-1 repression relief | inhibition, % at 6.8 µM | hit rate 1.1% among 370,000 | AID 652010;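 active = inhibition above the mean over all tested compounds plus 3 SD, cut at about 3.6% in these data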;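 also: 0% = DAX-1 cells with DMSO and 100% = cells lacking DAX-1 with DMSO; higher inhibition means more luminescence from relief of DAX-1 repression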
# hcDAF-12 act – activators of H. contortus DAF-12 nuclear receptor. HEK293 hcDAF-12 lit1-tk-luc reporter, luminescence; 0% DMSO, 100% Δ7-dafachronic acid. activation, % at 6.8 µM. hit rate 1.4% among 370,000. AID 652067;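 active = activation above the mean of all tested compounds plus 3 SD, cut at about 5.5% in these data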;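 also: 100% = response to 3 µM Δ7-dafachronic acid high control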
# hgDAF12 agonist – hgDAF-12 agonism, primary luciferase screen; HEK293 GAL4-hgDAF12 UAS-luciferase reporter, agonist luminescence; normalized to butyrate control; activation, % at 6.8 µM; hit rate 1.8% among 370,000;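 active = activation above a cutoff set at the mean of all screened compounds plus 3 SD, cut at about 10% in these data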;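 also: 0% = DMSO wells and 100% = sodium butyrate wells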
# ssDAF-12 act – activators of S. stercoralis DAF-12 nuclear receptor; AID 652126; activation, % at 6.8 µM; HEK293 ssDAF-12/GRIP1 lit1-tk-luc reporter, luminescence; % of 3 µM dafachronic acid response; hit rate 1% among 370,000;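 active = activation above the mean over all tested compounds plus 3 SD, cut at about 0.9% in these data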;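 also: 0% = DMSO-only wells and 100% = 3 µM delta7-dafachronic acid wells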
# DAX1 inh confirm – NR0B1 (human) inhibition, confirmation; shares compounds with DAX1 StAR inh; HEK293T StAR-promoter luciferase reporter, SF-1/DAX-1 repression; inhibition, % at 6.8 µM; hit rate 87% among 2,400; AID 652134;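 active = inhibition above the average of every tested compound plus 3 SD, cut at about 3.8% in these data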;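 also: 0% = DAX-1 cells with DMSO and 100% = no DAX-1 control cells with DMSO; active compounds raise luminescence by relieving repression of the StAR reporter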
# Target sequence (P51843 whole entry, looked up): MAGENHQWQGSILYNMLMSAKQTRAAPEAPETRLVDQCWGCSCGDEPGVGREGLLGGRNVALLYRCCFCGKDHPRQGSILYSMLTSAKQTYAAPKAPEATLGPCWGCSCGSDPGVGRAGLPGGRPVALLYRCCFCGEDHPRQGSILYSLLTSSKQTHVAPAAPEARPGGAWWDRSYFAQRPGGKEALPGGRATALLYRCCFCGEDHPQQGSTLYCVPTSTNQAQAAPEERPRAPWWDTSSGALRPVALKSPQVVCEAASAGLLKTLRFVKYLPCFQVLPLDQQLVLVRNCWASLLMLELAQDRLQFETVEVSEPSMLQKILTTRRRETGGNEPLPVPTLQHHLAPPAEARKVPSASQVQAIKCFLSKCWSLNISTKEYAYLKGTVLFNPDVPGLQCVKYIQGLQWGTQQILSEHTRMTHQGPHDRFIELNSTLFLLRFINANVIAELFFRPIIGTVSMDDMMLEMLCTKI
# SF1 mutant ctr – counter-screen for DAX1 inhibitors: nonselective inhibitors with SF-1 AF2 mutant; inhibition, % at 6.8 µM; HEK293 StAR-luciferase, luminescence; AID 652136; shares compounds with DAX1 StAR inh; hit rate 78% among 2,400;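 active = inhibition above the mean of all tested compounds plus 3 SD, cut at about 3% in these data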;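 also: 0% = DAX-1 transfected cells with DMSO and 100% = cells without DAX-1 with DMSO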
# The depositor's hits bear a star; ? = inconclusive; . = no result shown.
SMILES,Wnt act,esBAF inh,DAX1 StAR inh,hcDAF-12 act,hgDAF12 agonist,ssDAF-12 act,DAX1 inh confirm,SF1 mutant ctr
CCCCN(CC)CCCNC(=O)c1cc2c(=O)n(C)c3ccccc3c2n1C,7,-6,4.7*,-1,1,-2,8.7*,2
Cc1ccsc1C(=O)OCC(=O)NC1CC1,1,8,-1,1,1,-1,.,.
O=C(NC1CCCCC1)c1ccc2ccccc2c1,49*,56*,5.8*,3,6,-1,7.5*,5.1*
O=C(Nc1ccc(F)cc1F)c1ccc2c(=O)n3c(nc2c1)CCC3,24,-8,11*,3,13*,0,7.9*,6.5*
CN1C(=CC=C2C=C(I)C(=O)C(I)=C2)C(C)(C)c2ccccc21,1,-26,2,-2,-3,-1,.,.
CC(=O)c1cc(F)ccc1OCC(=O)Nc1ccc2c(c1)OCO2,53*,7,11*,4,11*,1.0*,12*,6.3*
COC(=O)c1sccc1NC(=O)Nc1cccc(C(C)=O)c1,-1,1,0,0,1,-2,.,.
Cc1ccn2c(Cc3ccccc3)c(-c3ccccc3)nc2c1,18,39,5.5*,4,11*,-1,2,2
COc1ccc(C(CNC(=O)c2cc3c(s2)CCC(C)C3)N2CCCC2)cc1 (configuration not stated),1,2,5.8*,-1,1,-1,5.8*,3.0*
O=C(CCNC(=O)c1ccco1)Nc1nc2ccccc2s1,26,37,2,4,8,1,.,.
COc1ccc(CN(C)C[C@@H]2Oc3c(NS(=O)(=O)c4cccs4)cccc3C(=O)N([C@@H](C)CO)C[C@@H]2C)cc1,.,-1,.,.,.,.,.,.
O=C(CN1CCN(S(=O)(=O)c2ccc(Cl)cc2)CC1)NCC1(N2CCOCC2)CCCCC1,-1,-4,4.7*,-2,-1,-1,1,2
O=C(Nc1ccc(N2CCOCC2)c(F)c1)c1cccs1,?,23,10*,4,10,0,11*,7.4*
COc1ccc(Cc2nc3ccc(C(=O)N4CCCC4)cc3o2)cc1,29,71*,8.3*,2,11*,1.1*,9.2*,3.4*
CN(C(=O)c1cccc(NC(=O)Cc2ccc(NC(=O)C3CCCN(C(=O)C4CCCCC4)C3)cc2)c1)C1CC1 (configuration not stated),0,1,-1,0,1,-1,.,.
Cc1ccc(C(=O)Nc2nccs2)s1,24,39,1,4,8,0,.,.
COc1cc(OC)cc(C(=O)Nc2ccc3nc4n(c(=O)c3c2)CCCCC4)c1,20,53*,6.0*,-2,1,-1,3,2
COCC(=O)Nc1ccc2c(c1)[C@@H]1C[C@@H](CC(=O)NCc3ccccc3OC)O[C@H](CO)[C@@H]1O2,.,-1,.,.,.,.,.,.
CN(C)c1ncccc1-c1nc2ccccc2s1,-2,.,0,-2,2,-1,.,.
CCN(CC(=O)Nc1ccc2c(c1)OCCO2)C(=O)c1ccc(Cl)cc1Cl,25,71*,6.0*,3,11*,0,7.5*,5.9*
O=C(C[C@@H]1C[C@@H]2c3cc(NC(=O)NC4CCCC4)ccc3O[C@@H]2[C@H](CO)O1)NCc1ccncc1,.,7,.,.,.,.,.,.
C[C@H](CO)N1C[C@H](C)[C@H](CN(C)Cc2ccc(Cl)c(Cl)c2)Oc2ccc(NC(=O)NC3CCCCC3)cc2C1=O,.,5,.,.,.,.,.,.
C[C@@H]1CN([C@H](C)CO)C(=O)c2cc(NC(=O)Nc3ccc(F)cc3)ccc2O[C@@H]1CN(C)S(=O)(=O)c1ccccc1,.,0,.,.,.,.,.,.
Nc1nc(OCc2ccccc2)c2[nH]cnc2n1,3,-4,1,0,-5,-1,.,.
CCCNC(=O)c1noc2c1CCc1ccccc1-2,11,?,4.5*,2,8,0,2,3.0*
SMILES,Wnt act,esBAF inh,DAX1 StAR inh,hcDAF-12 act,hgDAF12 agonist,ssDAF-12 act,DAX1 inh confirm,SF1 mutant ctr
O=C(c1cc(COc2c(F)cccc2F)on1)N1CCCCCC1,16,.,4.8*,1,6,0,4.6*,3.0*
O=C(NCC[C@H]1CC[C@@H](NS(=O)(=O)c2cccc(F)c2)[C@H](CO)O1)C1CCC1,.,-2,.,.,.,.,.,.
CCOC(=O)NC1CCc2cc(OC)c(OC)c(OC)c2-c2ccc(SC)c(=O)cc21 (configuration not stated),-9,.,5.0*,-1,-6,-1,13*,-7
C[C@@H]1CN([C@H](C)CO)S(=O)(=O)c2ccc(/C=C/c3ccccc3)cc2O[C@H]1CN(C)C(=O)NC1CCCCC1,.,6,.,.,.,.,.,.
CC(C)(C)NC(=O)c1nc2ccccc2s1,-3,38,0,0,1,-1,.,.
Cc1ccc(-c2cnc3c(c2)C(=O)N([C@@H](C)CO)C[C@H](C)[C@H](CN(C)C(=O)c2ccc(F)cc2)O3)cc1,.,-11,.,.,.,.,.,.
O=C(c1ccccc1)N1CCc2ccccc21,.,.,0,0,1,-1,.,.
Cc1ccc(-c2cnc3c(c2)C(=O)N([C@@H](C)CO)C[C@H](C)[C@H](CN(C)CC2CCOCC2)O3)cc1,.,-1,.,.,.,.,.,.
C[C@@H]1CN([C@H](C)CO)S(=O)(=O)c2ccc(-c3ccc(C(=O)N(C)C)cc3)cc2O[C@H]1CN(C)C(=O)Nc1ccccc1F,.,9,.,.,.,.,.,.
COc1ccc2sc(NC(=O)c3ccco3)nc2c1,6,-68,6.2*,4,10,0,10*,3
Cc1ccnc(NC(=O)c2cccc(S(=O)(=O)N3CCOCC3)c2)c1,22,50*,6.1*,3,11*,0,4.7*,3
O=C(CSc1nc2[nH]c(=O)cc(O)c2s1)Nc1ccc(Br)cc1,0,-1,8.7*,0,0,-1,0,0
COc1ccccc1/C=C/C(=O)NCc1ccccn1,-3,.,0,-2,2,-1,.,.
CCN(CC)CCCn1c2c(c(SCC(=O)Nc3ccc(F)c(F)c3)nc1=O)CCC2,-1,.,4.7*,1,-1,-1,2,2
CN(C)/C=C1/N=C(c2ccccc2)OC1=O,0,15,-1,-1,0,-1,.,.
COc1ccc(/C=C/c2cc(C(=O)O)c3ccccc3n2)cc1,17,.,4.5*,6.0*,13*,1.0*,9.8*,3.2*
O=C(C[C@H]1CC[C@@H]2[C@H](COC[C@@H](O)CN2C(=O)Nc2ccc(Cl)c(Cl)c2)O1)NCc1ccc(Cl)c(Cl)c1,.,1,.,.,.,.,.,.
CCCNC(=O)C[C@@H]1CC[C@H]2[C@H](COc3ccc(NC(=O)CC)cc3C(=O)N2C)O1,.,2,.,.,.,.,.,.
